PubChem BioAssay (NCATS)
Activity calls are given as the source filed them. Calls come from the whole dose curve; as a rule, active = well fitted curve in the direction sought with a large enough effect; inconclusive = small, poorly fitted or top-dose-only effect, or effect the other way, or another doubt; inactive = no such curve, though single readings can be large or run the other way.

Test: qHTS for Inhibitors of Cell Surface uPA Generation: Validation Assay (AID 493164);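 note: RAW 264.7 macrophage cells exposed to compound for 18 h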
Conditions: mouse cells, plasminogen activation; series mostly up to 38.3 µM
Text: NIH Chemical Genomics Center [NCGC]
NIH Molecular Libraries Probe Centers Network [MLPCN]
Assay Submitter (PI): Thomas Bugge
The overall objective of this project is to perform a quantitative high throughput screen (qHTS) to identify novel compounds that inhibit the generation of cell surface urokinase activity. The urokinase plasminogen activator (uPA) is one of the two primary endogenous systems that mediate plasminogen activation into plasmin. Members of this system, including uPA and its receptor (uPAR), are overexpressed in several malignant tumors. This system plays a major role in adhesion, migration, invasion and metastasis of cancer cells. Small molecule inhibitors of the uPA system will serve as probes to understand the molecular mechanisms of the uPA cascade and better understanding the microenvironmental circumstances that facilitate the activation of plasminogen by uPA, and finally may provide novel candidate agents for anticancer drug therapy.
[…] […] Upon inhibition of the uPA activation cascade, the subsequent cell surface uPA activity-dependent translocation of LF into the cytoplasm is inhibited. ATP-Lite is used to measure intracellular ATP concentrations, which remain increased if LF entry into the cytoplasm is inhibited. This validation assay was performed using a small set of validation compounds.
uPA assay protocol summary:
RAW 264.7 cells were maintained in DMEM medium (Invitrogen, Carlsbad, CA) at 37C under a humidified atmosphere containing 5% CO2 and 95% air. The medium contained 10% FBS, 1 mM sodium pyruvate and 50 U/ml penicillin/streptamycin (Invitrogen, Carlsbad, CA). All compounds were screened as 7-point titration from 2.45 nM to 38.3 uM final concentration. The assay was performed in 1536-well format plate as follows:
1.Dispensing RAW 264.7 cells into 1536-well, white walled tissue culture plates at a density of 4000 cells/well (4 uL).
2.Incubation at 37 C in a 5% CO2 incubator overnight.
3.Serially diluting compounds (1:5 serial dilution; 0.0024 uM to […] final concentration) in 23 nl DMSO.
5.Incubating the compound and reagent-treated plates for 18 hours at 37 C in a 5% CO2 incubator.
6.Adding ATP-Lite (3 ul).
7.Reading plates by ViewLux with an exposure length of 5 seconds.

| Structure (SMILES) | outcome |
| --- | --- |
| O=c1c(O)c(-c2ccc(O)cc2O)oc2cc(O)cc(O)c12 | inactive |
| CC(=O)O[C@H]1C(=O)[C@@]2(C)C([C@H](OC(=O)c3ccccc3)[C@]3(O)C[C@H](OC(=O)[C@H](O)[C@@H](NC(=O)c4ccccc4)c4ccccc4)C(C)=C1C3(C)C)[C@]1(OC(C)=O)CO[C@@H]1C[C@@H]2O (some centres not stated) | inactive |
| O=c1cc(N2CCOCC2)oc2c(-c3ccccc3)cccc12 | inactive |
| Nc1nc(N)c(N=O)c(OCC2CCCCC2)n1 | inactive |
| Cc1cccc(C#Cc2ccccc2)n1 | inactive |
| Cc1cc(O)c2c(c1)C(=O)c1cc(O)cc(O)c1C2=O | inactive |
| OC(CN1CCN(c2cccc(Cl)c2)CC1)C(c1ccccc1)c1ccccc1 (configuration not stated) | inactive |
| CC(=O)N1CCN(c2ccc(OC[C@H]3CO[C@](Cn4ccnc4)(c4ccc(Cl)cc4Cl)O3)cc2)CC1 | inactive |
| NNc1nncc2ccccc12 | inactive |
| O=C1NC(=O)C(c2ccccc2[N+](=O)[O-])=C1Nc1ccc(O)c(Cl)c1 | inactive |
| CC(C)c1ccc2c(c1)c(SC(C)(C)C)c(CC(C)(C)C(=O)O)n2Cc1ccc(Cl)cc1 | inactive |
| O=C(CCc1ccc(O)cc1)c1c(O)cc(O)cc1O | inactive |
| CNC[C@H](O)c1ccc(O)c(O)c1 | inactive |
| COc1cc2c(cc1OC)C1CC(=O)C(CC(C)C)CN1CC2 (configuration not stated) | inactive |
| Cc1c(OCC(F)(F)F)ccnc1CS(=O)c1nc2ccccc2[nH]1 (configuration not stated) | inactive |
| CN(C)CCCC1(c2ccc(F)cc2)OCc2cc(C#N)ccc21 (configuration not stated) | inactive |
| Oc1ccc(-c2nc(-c3ccc(F)cc3)c(-c3ccncc3)[nH]2)cc1 | inactive |
| CCN(CC)C(=S)SSC(=S)N(CC)CC | inactive |
| C[C@@H](N)C1CCC(C(=O)Nc2ccncc2)CC1 (some centres not stated) | inactive |

| Structure (SMILES) | outcome |
| --- | --- |
| O=C(O)c1cccnc1Nc1cccc(C(F)(F)F)c1 | inactive |
| Nc1nc(OCc2ccccc2)c2[nH]cnc2n1 | inactive |
| COc1cc2nc(N3CCN(C(=O)C4CCCO4)CC3)nc(N)c2cc1OC (configuration not stated) | inactive |
| Oc1ccc2ccccc2c1SSc1c(O)ccc2ccccc12 | inactive |
| O=C1c2c(O)cc(O)cc2OC(c2ccc(O)c(O)c2)C1O (configuration not stated) | inactive |
| C[C@H](Cc1ccc(O)c(O)c1)[C@@H](C)Cc1ccc(O)c(O)c1 | inactive |
| CC1(C)C(=O)N(CCN2CCC(C(=O)c3ccc(F)cc3)CC2)c2ccccc21 | inactive |
| COc1ccc2cc([C@H](C)C(=O)O)ccc2c1 | inactive |
| NCCCCNCCCN | inactive |
| CC1(C)NC(=O)N(c2ccc([N+](=O)[O-])c(C(F)(F)F)c2)C1=O | inactive |
| O=c1ccc2ccc(O)c(O)c2o1 | inactive |
| Nc1ccn([C@@H]2O[C@H](CO)[C@@H](O)C2O)c(=O)n1 (some centres not stated) | inactive |
| COc1ccccc1N1CCN(CCN(C(=O)C2CCCCC2)c2ccccn2)CC1 | inactive |
| O=c1c(O)c(-c2cc(O)c(O)c(O)c2)oc2cc(O)cc(O)c12 | inactive |
| NC(=NCc1ccccc1)NC(=O)c1nc(Cl)c(N)nc1N | inactive |
| CCOC(=O)C(C)Oc1cccc2c(=O)n(CC(=O)Nc3ccc4c(c3)OCCO4)ccc12 (configuration not stated) | inactive |
| O=C(c1ccccc1)c1ccc2n1CCC2C(=O)O (configuration not stated) | inactive |
| O=Nc1c(-c2c(O)[nH]c3cc(Br)ccc23)[nH]c2ccccc12 | inactive |
